D1 antag: antagonists of human D1 dopamine receptor; hit rate 3.2% among 360,000; AID 504652; activity change, negative = inhibition, % at 10 µM; HEK293 TREx D1 cells, calcium flux, dopamine EC80; hits give low values; in the data active means activity change below about -30%; further: on the % scale 0 is the no-effect control and ±100 the full control effect
Target sequence (P21728 whole entry, looked up): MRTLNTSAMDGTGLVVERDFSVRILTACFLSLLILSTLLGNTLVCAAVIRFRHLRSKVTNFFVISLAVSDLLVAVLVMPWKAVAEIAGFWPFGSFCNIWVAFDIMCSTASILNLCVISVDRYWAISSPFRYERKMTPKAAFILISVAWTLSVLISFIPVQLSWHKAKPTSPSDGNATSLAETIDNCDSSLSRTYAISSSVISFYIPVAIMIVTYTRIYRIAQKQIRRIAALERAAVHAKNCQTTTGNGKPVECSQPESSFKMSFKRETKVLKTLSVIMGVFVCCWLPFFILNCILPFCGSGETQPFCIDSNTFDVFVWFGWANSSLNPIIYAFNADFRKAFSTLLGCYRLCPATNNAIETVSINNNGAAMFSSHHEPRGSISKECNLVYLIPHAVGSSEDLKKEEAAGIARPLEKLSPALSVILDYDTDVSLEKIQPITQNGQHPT
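Kinetic fluorescence of a calcium dye serves as the read-out. D1-expressing Hek293 Trex cells, induced overnight at 30 C, are exposed to compound for 180 s before an EC80 dopamine addition, then read 180 s further.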
D1 ag: agonists of human D1 dopamine receptor. activation, % at 2 µM. AID 504660. hit rate 1% among 360,000. HEK293 T-REx D1 cells, calcium flux, agonist mode; further: 0% is about no effect
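Agonism was scored from calcium flux recorded over 180 s (1 read/s) after pintool compound addition, following a 10-cycle baseline. Cells were inducible force-coupled HEK293 TREx D1, plated overnight at 30 C and loaded with no-wash calcium dye.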
TRHR PAM: TRH receptor (human) allosteric enhancement; P34981; TRHR cells, fluo-8 calcium fluorescence, EC20 TRH enhancement; enhancement, % at 2 µM; hit rate 0.66% among 360,000; AID 493056; in the data active means enhancement above about 30%; further: 0% is about no effect
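TRHR-expressing cells loaded with fluo-8 calcium dye were read kinetically (ex 480/em 530) during compound addition, then stimulated with an EC20 of TRH (10 nM final). Enhancement of the Gq-mediated intracellular calcium response was scored.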
Epigenetic derep: derepresses silenced GFP reporter in murine cells | murine LDR cells, GFP reporter derepression, 30 h | Potency, µM (top dose mostly 53.9 µM), for inactives: at the highest dose GFP activation, hits mostly activators | hit rate 0.2% among 280,000; active means well fitted activation curve with a large enough effect; inconclusive means small, poorly fitted or top-dose-only effect; further: potency means the concentration at half of the fitted maximal effect; % of control where 0% means no effect; nearly all actives have a fitted effect of over 60% in size
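Reporter derepression read as number of fluorescent GFP-positive objects, 20-120 um in size, counted by laser-scanning cytometer. Mouse LDR line with an epigenetically silenced CMV-GFP locus; compound incubation 30 h, 37 C.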
TRHR agonist: TRH receptor (human) agonism | TRHR cells, calcium flux fluo-8, FDSS agonist mode | P34981 | hit rate 0.18% among 360,000 | activation, % at 2 µM; further: 0% is about no effect
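Steps: seed TRHR cells overnight; add fluo-8 no-wash Ca dye, RT 30 min–1.5 h; record 10 s baseline; pin-transfer compounds; monitor fluorescence 1 cycle/s for the agonist window. Calcium increases flag candidate agonists.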
D1 potentiator: enhances dopamine response at the human D1 receptor | hit rate 0.036% among 360,000 | HEK293 TREx D1 cells, calcium flux, dopamine EC20 potentiation | potentiation, % at 10 µM; in the data active means potentiation above about 30%; further: 0% is about no effect
* = called active by the depositor; ? = inconclusive; . = no result given; ! = not active in a repeat; [ ] = remark or other dose. In the library only some 4.6% were active in any assay of this set; here they are far more common. Unless noted, no stated cut-off is given here; in the data, active means activation above about 30%; inactive means the rest.

SMILES	D1 antag	D1 ag	TRHR PAM	Epigenetic derep	TRHR agonist	D1 potentiator
CC(=O)Nc1cc(C(N)=O)c(Cl)cc1Cl	-31*	2	-3	3%	1	-9
O=C(O)Cc1coc2cc3c(cc12)CCC3	-9	2	-2	-2%	0	-10
Cc1ccccc1C(=O)NNC(=O)/C=C\C(=O)O	-2	2	-10	1%	-1	-1
Cc1cc(C(=S)N2CCOCC2)c(C)n1-c1ccc(Cl)cc1	-31*	5	5	1%	1	-3
CC(C)C[C@H]1CN=C(Nc2ccccc2)N1CC1CCC(C(C)(C)C)CC1 (some centres undefined)	21	70*	21	.	0	3
CN(CC(=O)Nc1ccccc1Cl)CC(=O)c1c(N)n(Cc2ccccc2)c(=O)n(C)c1=O	-32*	2	4	.	0	9
CSc1ncc(C(=O)Nc2c(C)cccc2C)c(-c2ccccc2)n1	-1	5	30	1%	-1	-3
Cc1ccc(CNC(=O)c2cccc(-n3cnnn3)c2)cc1	15	0	30*	-1%	0	-1
CC1CCN(CCNC(=O)c2ccc3c(=O)n(Cc4ccc(Cl)cc4)c(=S)[nH]c3c2)CC1	-51*	88*	-4	.	1	1
O=C(CN1C(=O)c2cccnc2Oc2ccc(Cl)cc21)NCCCN1CCCCC1	-38*	0	1	-1%	0	3
Cc1ccc(Cl)c(OCCCN(C)Cc2ccccc2)c1	-55*	7	5	2%	1	-3
C=CCOc1ccccc1CNCCc1ccc(S(N)(=O)=O)cc1	-10	9	5	-1%	0	2
O=C(CC1N=C2c3ccccc3N=C(SCc3cccc(Cl)c3)N2C1=O)NC1CCCCC1 (centres undefined)	-11	1	-4	0%	0	0
Cc1ccc2oc(-c3cc(NC(=O)c4ccc5c(c4)OCCO5)cc(C)c3O)nc2c1	4	0	2	?	-1	-3
Cc1ccc2nc3c(c(Nc4ccccc4)c2c1)CCC3	-11	1	5	-1%	-1	-5
O=C(CNC(=O)c1ccc(C(F)(F)F)cc1)OC(C(=O)Nc1cc(C(F)(F)F)ccc1Cl)c1ccccc1 (centres undefined)	-12	7	-4	.	2	-1
COc1ccc(Nc2nc3c(S(=O)(=O)c4ccccc4)nnn3c3ccsc23)cc1OC	1	0	3	-1%	-2	0
COC(=O)CN1C(=S)N(c2ccc(Cl)cc2)C(=O)C1CC(=O)Nc1ccccc1 (centres undefined)	-32*	3	23	0%	0	-4
CCOc1ccccc1CNc1ccc2cc(S(=O)(=O)N3CCC(C)CC3)ccc2n1	1	1	-4	9%	0	-3
CNc1ncnc2c1ncn2[C@@H]1O[C@H](COP(=O)(O)O)[C@@H](O)[C@H]1O	.	.	.	1%	.	.
CC(=O)c1ccc(OCc2cc(C(=O)N3CCCCCCC3)no2)cc1	-38*	27	-1	.	0	-5
COc1ccc(CC(C)CC(=O)NCCc2ccc(OC)c(OC)c2)cc1 (centres undefined)	-75*	1	-11	.	0	-2
CCOc1ccc(S(=O)(=O)N2CCCC(C(=O)NCc3cccnc3)C2)cc1 (centres undefined)	-31*	1	-2	.	0	-9
COC(=O)[C@@]1(Cc2ccccc2-c2ccco2)C=C[C@H](C)[C@@H](c2ccccc2)N1C(=O)C(F)(F)F	.	.	.	1%	.	.
Nc1ccc(NC(=O)NC2CCCCC2)cc1[N+](=O)[O-]	-77*	1	-12	?	-3	-3
SMILES	D1 antag	D1 ag	TRHR PAM	Epigenetic derep	TRHR agonist	D1 potentiator
OCCOCCNc1ncnc2c1cnn2-c1ccccc1	-45*	0	23	-1%	0	-9
CCOc1ccccc1N1CCN(C(=O)Nc2cccc(Cl)c2)CC1	-12	12	8	-2%	1	-5
C=Cc1c(C)c2cc3nc(cc4[nH]c(cc5nc(cc1[nH]2)C(C)=C5CCC(=O)O)c(CCC(=O)OC)c4C)[C@@]1(C)C3=CC=C(C(=O)OC)[C@H]1C(=O)OC (tested in a mixture with another compound)	.	.	.	0%[16.9 µM]	.	.
Cc1sc2ncn(CC(=O)NCC3COc4ccccc4O3)c(=O)c2c1S(=O)(=O)N1CCOCC1 (centres undefined)	0	3	2	1%	0	-5
CCN(c1ccc(OC)cc1)S(=O)(=O)c1ccc2[nH]c(=O)ccc2c1	-4	0	-3	0%	0	-2
CCCC(=O)N1CC(=O)Nc2ccc(C)cc2C1c1ccc(F)cc1 (centres undefined)	-88*	-1	4	.	-1	-7
CCc1ccc(NC(=O)c2cc3nc(-c4ccc(C)cc4)cc(C(F)(F)F)n3n2)cc1	1	-1	-1	1%	0	-1
COc1ccc(OC)c(CNc2ccc3c(c2)nc(C)n3C)c1	11	5	-1	.	0	4
O=C(CSc1ccccc1F)OCC(=O)N1CCN(C(=O)c2ccco2)CC1	-5	0	4	.	0	3
O=C(COn1nnc2ccc(Cl)cc21)NCc1ccccc1	-34*	1	0	2%	0	-9
COc1cccc(C(=O)Nc2cccc(C(=O)OCc3cc(=O)n4c(C)csc4n3)c2)c1	13	0	2	?	-1	0
Cc1cc(OCC(O)CNC(C)c2ccccc2)ccc1C(C)C (centres undefined)	48	30*	10	.	3	0
Cc1ccc(CNC(=O)Cn2c3ncccc3c(=O)n2-c2ccc(C)cc2)cc1	-57*	7	-4	-3%	0	-7
O=C(COC(=O)CCCOc1ccc(Cl)cc1Cl)NCc1ccccc1	-37*	7	28	-1%	-1	-4
Cc1cnc(C(=O)OCC(=O)Nc2cccc(S(=O)(=O)N3CCCCC3)c2)cn1	-1	3	2	0%	2	3
COc1cccc(CNC(=O)c2cc3c(s2)-c2ccccc2OC3)c1	-11	2	1	0%	0	-6
COc1cc2[nH]c3c(Cl)ncnc3c2cc1OC	-6	2	-4	0%	0	0
O=C(Cn1cnc2c(cnn2-c2ccc(Cl)cc2)c1=O)N1CCN(c2ccccc2)CC1	-32*	2	30	-5%	0	-8
CC(C)c1c(O)ccc2c1CCC1[C@@](C)(C=O)CCC[C@@]21C (some centres undefined)	.	.	.	4%	.	.
O=C(CCNC(=O)c1ccco1)Nc1ccccc1OC(F)F	3	3	-7	.	1	.
COc1ccc(NC(=O)c2sc3nc(C)cc(C)c3c2N)cc1	-12	-2	2	.	0	-4
COc1ccc(/C=C/C(=O)OCC(=O)c2ccc3c(c2)NC(=O)CO3)cc1	8	1	15	0%	1	30*

Compound activity deposited in PubChem BioAssay by National Center for Advancing Translational Sciences (NCATS).
